For six compounds, growth results are on record in PubChem BioAssay (NCI).

Each structure is given as a SMILES string. Values joined by “and” are separate entries in the source; they are usually repeats but may differ in a detail not shown here. Equal entries are not always repeated. About 83,000 compounds went through this panel and 20% of them were active in at least one assay; those are over-represented in the sample as a whole.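 Percent growth is the endpoint: 0 to 100 indicates growth inhibition (40 means 60% inhibition), 0 means no net growth, and negative values indicate cell death.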 Values without a mark were called inactive. Active and inactive are the calls of the source. The calls were made as follows: active = growth percent below 10; inactive = the rest.

Some test systems named below: MOLT-4 leukemia; SR leukemia; RPMI-8226 leukemia; OVCAR-5 ovarian; OVCAR-4 ovarian; SK-OV-3 ovarian; IGROV1 ovarian; HS 578T breast; NCI/ADR-RES ovarian; T-47D breast; BT-549 breast; MDA-MB-435 melanoma; SW-620 colon; MCF7 breast; HCT-116 colon; HCC-2998 colon; KM12 colon.
What all share (experiment): NCI-60 one-dose screen, 48 h (100 = growth as untreated, 0 = no growth, -100 = all killed)
In a further assay the test system is OVCAR-8 ovarian. To be noted: 10 µM unless noted.
A further assay deals with OVCAR-3 ovarian. The following applies: 10 µM unless noted.

As to `C/C(=C\c1ccn(-c2ccc(N)c(C(F)(F)F)c2)n1)[C@@H]1C[C@@H]2O[C@]2(C)CCC[C@H](C)[C@H](O)[C@@H](C)C(=O)C(C)(C)[C@@H](O)CC(=O)O1`, the growth is 10.2% in the assay on MOLT-4 leukemia (10 µM unless noted); 7.67% (active) in the assay with SR leukemia (10 µM unless noted); 9.58% (active) with RPMI-8226 leukemia (10 µM unless noted); 28.4% in the assay on OVCAR-8 ovarian; 23% with OVCAR-5 ovarian (10 µM unless noted); 55.1% in the assay with OVCAR-4 ovarian (10 µM unless noted). Further, the growth is 45% in the assay on SK-OV-3 ovarian (10 µM unless noted); 40.4% in the assay on IGROV1 ovarian (10 µM unless noted); -0.83% (active) in the assay with OVCAR-3 ovarian; 25.1% with HS 578T breast (10 µM unless noted); 0.324% (active) in the assay on NCI/ADR-RES ovarian (10 µM unless noted); 47.6% with T-47D breast (10 µM unless noted). Also, the growth with BT-549 breast (10 µM unless noted) is 28.2%; in the assay on MDA-MB-435 melanoma (10 µM unless noted), -26.8% (active); in the assay on SW-620 colon (10 µM unless noted), 44.5%; in the assay on MCF7 breast (10 µM unless noted), 17%; in the assay on HCT-116 colon (10 µM unless noted), 9.04% (active); in the assay on HCC-2998 colon (10 µM unless noted), 0.272% (active).
`CCC1(CCSC#N)C(=O)NC(=O)NC1=O`: the growth with MOLT-4 leukemia (10 µM unless noted) was 85.1%; in the assay with SR leukemia (10 µM unless noted) it was 88.8%; in the assay on RPMI-8226 leukemia (10 µM unless noted), 106%; with OVCAR-8 ovarian, 102%; in the assay on OVCAR-5 ovarian (10 µM unless noted) it was 109%; with OVCAR-4 ovarian (10 µM unless noted) it was 91.4%. The growth in the assay with SK-OV-3 ovarian (10 µM unless noted) was 98.4%; in the assay on IGROV1 ovarian (10 µM unless noted), 104%; in the assay on OVCAR-3 ovarian it was 105%; in the assay on HS 578T breast (10 µM unless noted), 106%; with NCI/ADR-RES ovarian (10 µM unless noted), 104%; in the assay on T-47D breast (10 µM unless noted), 78.4%. Moreover, the growth with BT-549 breast (10 µM unless noted) was 95.3%; in the assay with MDA-MB-435 melanoma (10 µM unless noted), 106%; in the assay with SW-620 colon (10 µM unless noted), 106%; in the assay with MCF7 breast (10 µM unless noted), 91.2%; in the assay with HCT-116 colon (10 µM unless noted), 94.1%; with HCC-2998 colon (10 µM unless noted), 98.2%.
Take `Cc1nnc([S-])o1.[Au+].c1ccc([PH+](c2ccccc2)c2ccccc2)cc1`: the growth is 38.6% with MOLT-4 leukemia (10 µM unless noted); 20.8% with SR leukemia (10 µM unless noted); 17.2% with RPMI-8226 leukemia (10 µM unless noted); 44.8% in the assay with OVCAR-8 ovarian; 110% in the assay with OVCAR-5 ovarian (10 µM unless noted); 60.4% with OVCAR-4 ovarian (10 µM unless noted). Also, the growth with SK-OV-3 ovarian (10 µM unless noted) was 111%; in the assay on IGROV1 ovarian (10 µM unless noted), 20.9%; in the assay on OVCAR-3 ovarian, -61.4% (active); in the assay with HS 578T breast (10 µM unless noted), 30.4%; in the assay with NCI/ADR-RES ovarian (10 µM unless noted), 99.6%; with T-47D breast (10 µM unless noted), 29.6%. The growth was 34.1% with BT-549 breast (10 µM unless noted); 43.9% with MDA-MB-435 melanoma (10 µM unless noted); -11.8% (active) with SW-620 colon (10 µM unless noted); 10.3% in the assay with MCF7 breast (10 µM unless noted); 21.6% in the assay on HCT-116 colon (10 µM unless noted); 80.2% in the assay on HCC-2998 colon (10 µM unless noted). Moreover, in the assay on KM12 colon (10 µM unless noted), the growth was 74.2%.
`O=C(O)CCCc1ccc(N(CCCl)CCCl)cc1`: the growth in the assay with MOLT-4 leukemia (10 µM) is 73.4% and 35.5%; with MOLT-4 leukemia (75 µM), 6.72% (active); in the assay on SR leukemia (10 µM) it was 44.8% and 19.5%; with SR leukemia (75 µM), 5.82% (active); with RPMI-8226 leukemia (10 µM), 84.4% and 90.7%; with RPMI-8226 leukemia (75 µM), 7.4% (active). Also, the growth with OVCAR-8 ovarian is 87.5%; with OVCAR-5 ovarian (10 µM) it was 97.7% and 81.1%; in the assay with OVCAR-5 ovarian (75 µM), 66.4%; in the assay with OVCAR-4 ovarian (10 µM) it was 102% and 107%; in the assay with OVCAR-4 ovarian (75 µM), 83.2%; in the assay with SK-OV-3 ovarian (10 µM), 101% and 108%. The growth in the assay with SK-OV-3 ovarian (75 µM) is 59.8%; with IGROV1 ovarian (10 µM), 80.2%; with IGROV1 ovarian (75 µM), 50.9%; with HS 578T breast (10 µM), 120% and 113%; in the assay with HS 578T breast (75 µM), -4.49% (active); in the assay on NCI/ADR-RES ovarian (10 µM), 96.3% and 89%. Moreover, the growth was 31% in the assay on NCI/ADR-RES ovarian (75 µM); 87.2% and 74.8% with T-47D breast (10 µM); 27.3% with T-47D breast (75 µM); 86.7% and 96.5% with BT-549 breast (10 µM); 11.7% in the assay on BT-549 breast (75 µM); 102% and 97.9% with MDA-MB-435 melanoma (10 µM). The growth was 38.8% with MDA-MB-435 melanoma (75 µM); 86.5% and 82.8% in the assay on SW-620 colon (10 µM); 51.3% in the assay on SW-620 colon (75 µM); 80.9% and 68.4% in the assay on MCF7 breast (10 µM); 24.9% in the assay on MCF7 breast (75 µM); 84.4% and 87% in the assay with HCT-116 colon (10 µM). Moreover, the growth was 32.1% in the assay with HCT-116 colon (75 µM); 85.1% and 87.7% in the assay with HCC-2998 colon (10 µM); 6.85% (active) with HCC-2998 colon (75 µM); 105% and 98% with KM12 colon (10 µM); 65.3% in the assay with KM12 colon (75 µM).
Take `Oc1ccc(O)c(Cl)c1`: the growth with MOLT-4 leukemia (10 µM unless noted) was 65.6% and 105%; in the assay with SR leukemia (10 µM unless noted) it was 70.4% and 94.5%; with RPMI-8226 leukemia (10 µM unless noted) it was 28.5% and 91.1%; in the assay with OVCAR-8 ovarian it was 90.4% and 102%; in the assay on OVCAR-5 ovarian (10 µM unless noted), 112% and 113%; with OVCAR-4 ovarian (10 µM unless noted), 107% and 104%. Also, the growth in the assay with SK-OV-3 ovarian (10 µM unless noted) is 108% and 105%; in the assay on IGROV1 ovarian (10 µM unless noted) it was 107% and 108%; in the assay with OVCAR-3 ovarian, 79.6% and 97.8%; in the assay on HS 578T breast (10 µM unless noted), 93.5% and 97.7%; in the assay with NCI/ADR-RES ovarian (10 µM unless noted), 102% and 97.3%; in the assay with T-47D breast (10 µM unless noted) it was 89.1%. Also, the growth in the assay on BT-549 breast (10 µM unless noted) is 66.3% and 96.1%; in the assay on MDA-MB-435 melanoma (10 µM unless noted), 102% and 109%; in the assay on SW-620 colon (10 µM unless noted) it was 112% and 115%; in the assay with MCF7 breast (10 µM unless noted), 86% and 96.7%; in the assay with HCT-116 colon (10 µM unless noted), 102% and 109%; in the assay with HCC-2998 colon (10 µM unless noted), 110% and 88.1%. Besides, the growth with KM12 colon (10 µM unless noted) was 100% and 102%.
For the compound `COc1cc(C2C3=C(CCCC3=O)N(CCO)c3cc4c(cc32)CCC4)cc(OC)c1OC` (stereo not drawn), the growth in the assay with MOLT-4 leukemia (10 µM unless noted) is 93.5%; in the assay with SR leukemia (10 µM unless noted), 117%; in the assay on RPMI-8226 leukemia (10 µM unless noted), 76.2%; in the assay with OVCAR-8 ovarian, 83.5%; with OVCAR-5 ovarian (10 µM unless noted) it was 96.1%; in the assay on OVCAR-4 ovarian (10 µM unless noted), 75.5%. Also, the growth is 114% in the assay with SK-OV-3 ovarian (10 µM unless noted); 98.4% in the assay on IGROV1 ovarian (10 µM unless noted); 93.5% in the assay with OVCAR-3 ovarian; 99.9% with HS 578T breast (10 µM unless noted); 87.8% in the assay on NCI/ADR-RES ovarian (10 µM unless noted); 38.2% in the assay on T-47D breast (10 µM unless noted). Further, the growth in the assay with BT-549 breast (10 µM unless noted) is 109%; in the assay on MDA-MB-435 melanoma (10 µM unless noted) it was 100%; with SW-620 colon (10 µM unless noted), 103%; in the assay on MCF7 breast (10 µM unless noted), 23%; in the assay with HCT-116 colon (10 µM unless noted), 68.6%; in the assay with HCC-2998 colon (10 µM unless noted), 78.9%. In the assay with KM12 colon (10 µM unless noted), the growth is 90.5%.
